Bioassay records as filed in PubChem BioAssay.
A selection follows.
aSyn UTR act = Activators working through SNCA 5'UTR binding (MLPCN); alpha-synuclein 5'UTR reporter, activators screen; activity score, % (tested at 7.5 µM), hits read low; actives 7.1% (n = 300,000); AID 1814; in the data active means activity score below about -60%
Each line names hits and unclear results; the compound was inactive in the other large screens.

C=CCc1c(C)[nH]c2ccc(C)cc2c1=O	aSyn UTR act -85.7
COc1cc(CN2CCC(C(=O)NCCC(C)C)CC2)ccc1OCc1ccccc1	aSyn UTR act -173
O=C(CSc1ncnc2c1cnn2-c1ccccc1)NC1CCCC1	aSyn UTR act -64
O=C(Nc1ccc2oc(-c3cccc4ccccc34)nc2c1)c1ncn[nH]1	aSyn UTR act -183.8
O=C(CCc1ccccc1)NC(c1cccs1)c1cc(Cl)c2cccnc2c1O (configuration not stated)	none
COc1cc(C2CC(c3cccs3)=NN2C(=O)CCl)ccc1OC(F)F (configuration not stated)	none
Nc1nnc(SCC(=O)c2ccc3ccccc3c2)s1	aSyn UTR act -135
COc1ccc2cc(C(=O)NCc3ccccc3)[nH]c2c1	aSyn UTR act -66
Cc1cccc(NC(=O)CSc2nnc(-c3n[nH]c4ccccc34)o2)c1	aSyn UTR act -180
COc1ccc(NC(=O)c2cc3ccccc3o2)cc1	aSyn UTR act -152
O=C(/C=C/c1cccs1)c1ccc(Br)cc1	aSyn UTR act -96
CCOC(=O)C1CCCN(C(=O)c2ccc3oc(Cc4ccccc4)nc3c2)C1 (configuration not stated)	aSyn UTR act -207
COc1cc(-c2noc(C)c2/C=C/c2ccc(N)cc2)cc(OC)c1OC	none
COc1ccc(C(=O)O/N=C(\N)c2ccc(OC)c(OC)c2)c(OC)c1	aSyn UTR act -96
Cc1ccn2c(c1)nc(=S)n2C(=O)c1ccco1	aSyn UTR act -202
O=C(N/N=C/c1ccc(O)cc1)c1cccc(N/N=C/c2ccc(O)cc2)c1	aSyn UTR act -107.7
O=C(Nc1ccccn1)c1sc2cc([N+](=O)[O-])ccc2c1Cl	aSyn UTR act -161
O=C(N/N=C/c1nn(-c2ccccc2)cc1-c1ccc(Cl)cc1)c1ccncc1	aSyn UTR act -63.7
O=c1cc(-c2ccc3c(c2)OCO3)oc2ccccc12	aSyn UTR act -297
COc1ccc(NCc2nc3ccccc3n2CCOc2ccccc2)cc1	aSyn UTR act -207
C/C(=N\NC(=O)c1c[nH]c2ccccc12)c1ccccn1	none
O=C(NCCc1ccccc1)c1cccs1	aSyn UTR act -94
O=C(Nc1ccc2c(c1)OCCO2)c1c(F)cccc1F	aSyn UTR act -122
c1ccc(-n2ncc3c(N4CCC5(CC4)OCCO5)ncnc32)cc1	aSyn UTR act -223
O=C(CCc1nnc(-c2ccc3c(c2)OCO3)o1)N1CCC(c2ccc(F)cc2)C1 (configuration not stated)	aSyn UTR act -104
Fc1cccc(F)c1CSc1nc2ccccc2[nH]1	aSyn UTR act -127
COc1ccc(Cl)cc1NC(=O)CN(C)CC(=O)Nc1ccccc1N1CCOCC1	none
CN(C)CCNc1ncnc2c1sc1nc(N3CCOCC3)c3c(c12)CC(C)(C)SC3	none
O=C(Nc1ccc(NC(=O)c2ccco2)nc1)c1cccc(F)c1	aSyn UTR act -134.2
Cc1csc(C(C#N)C(=O)c2cc3ccccc3o2)n1 (configuration not stated)	aSyn UTR act -145
COc1ccc(OC)c(Nc2c3c(nc4ccccc24)CCC3)c1	none
CCCNC1=C(N(C(C)=O)c2cccc(F)c2)C(=O)c2ccccc2C1=O	none
O=C(c1ccc(OC(F)(F)F)cc1)c1ncc[nH]1	aSyn UTR act -83
Cc1cccc2sc(NC(=O)c3ccc(Cl)s3)nc12	aSyn UTR act -199
COc1ccc2c(c1)OC/C(=C/c1cccs1)C2=O	aSyn UTR act -151
CS(=O)(=O)c1ccccc1COC(=O)Nc1ccc(Cl)cc1	aSyn UTR act -70
O=C(c1ccc2c(c1)OCO2)N1CCc2ccccc2C1	aSyn UTR act -113
O=C(Nc1ccccc1N1CCOCC1)c1ccc2ccccc2n1	aSyn UTR act -118
O=C(COC(=O)/C=C/c1ccccc1[N+](=O)[O-])NC1CCS(=O)(=O)C1 (configuration not stated)	aSyn UTR act -108.2
COc1ccccc1CCC(=O)Nc1ccc(C)cc1Cl	aSyn UTR act -160
CCCCCCCC(=O)Oc1ccc(C(=O)Nc2cc(C)on2)cc1	aSyn UTR act -93.3
CC(=O)c1ccc(/C=C/c2nc3ccccc3n2C)o1	aSyn UTR act -91
O=C(Cc1cccs1)N/N=C/C=C/c1ccccc1[N+](=O)[O-]	aSyn UTR act -99
CN1C(=O)C(O)(c2nnc(-c3ccccc3)o2)c2ccccc21 (configuration not stated)	aSyn UTR act -96
Cc1cccc(NC(=O)c2ccc(N(C)C3CCCCC3)c([N+](=O)[O-])c2)n1	aSyn UTR act -64.1
Cc1ccnc(Nc2nc(-c3ccc(O)cc3)cs2)c1	aSyn UTR act -232
CCn1cc(C(=O)O)c(=O)c2cnc(N3CCN(C(=S)Nc4ccccc4Cl)CC3)nc21	aSyn UTR act -112
CC1CCc2nc(NC(=O)c3ccco3)sc2C1 (configuration not stated)	none
COc1ccc(CNC(=O)c2ccc(C(C)C)cc2)cc1	aSyn UTR act -181
CCOC(=O)c1nn(-c2ccc(Cl)cc2)cc1O	aSyn UTR act -124
CCOc1cnc(-c2ccc(Cl)cc2)o1	aSyn UTR act -105
Cc1c(Cl)cccc1N/C(SCC(=O)N1CCCCCC1)=C(/C#N)c1nc2ccccc2s1	aSyn UTR act -66
Cc1noc(C)c1C(=O)Nc1nc2ccc(S(C)(=O)=O)cc2s1	aSyn UTR act -70
c1ccc2c(-n3cccn3)cccc2c1	aSyn UTR act -82.9
C=CCOC(=O)/C(=C\c1ccccc1)NC(=O)c1ccc(C)cc1	aSyn UTR act -175
C/C(N)=C(/C#N)C(=O)CSc1nnc(-c2ccc(OC(F)F)cc2)o1	aSyn UTR act -204
O=C(NCCc1c[nH]c2ccccc12)c1ccccc1	aSyn UTR act -107
Nc1ccc(-c2nc3ccc([N+](=O)[O-])cc3[nH]2)cc1	aSyn UTR act -84
CSc1nnc(-c2cc(-c3ccc(C)cc3)nc3ccccc23)o1	none
O=C(O)c1cnn(-c2nc(-c3ccc(Cl)cc3)cs2)c1C(F)(F)F	aSyn UTR act -92.0
COC(=O)/C=C1\C(=O)N(c2nc3ccccc3s2)C(=S)N1c1ccc(F)cc1	aSyn UTR act -174.7
O=C(Nc1nccs1)c1ccc(N2C(=O)[C@@H]3[C@H](C2=O)[C@H]2C=C[C@@H]3C2)cc1	aSyn UTR act -147.3
Cc1cc(NC(=O)C2CCCCC2)ncc1NC(=O)c1ccccn1	aSyn UTR act -73
C/C(=N\Nc1nc2ccccc2s1)c1ccc2c(c1)OCO2	aSyn UTR act -176
COc1ccc2c(=O)c(-c3ccccc3)coc2c1	aSyn UTR act -65
Cc1ccsc1/C=N/Nc1ccc(C(=O)O)cc1	none
CC(C)NC(=S)N/N=C/c1sc(N2CCCCC2)nc1-c1cccs1	aSyn UTR act -69
O=C(CC(Nc1ccccc1Cl)C(=O)OCC(=O)c1cccs1)c1ccccc1 (configuration not stated)	aSyn UTR act -119
O=C(c1cc(COc2ccc(F)cc2Cl)on1)N1CCSCC1	aSyn UTR act -197
COc1ccc(C(CC(=O)Nc2ccccn2)N2Cc3ccccc3C2=O)cc1 (configuration not stated)	aSyn UTR act -113
Cc1cccc(NC(=O)c2cc(-c3cc(C)ccc3O)n[nH]2)c1	aSyn UTR act -227
CSc1nsc(SCC(=O)Nc2ccc(C(C)=O)cc2)n1	aSyn UTR act -262
Fc1cc(F)c2nc(N3CCCC3)sc2c1	aSyn UTR act -93
Nc1nccc(-c2ccc(-n3cnc4ccccc43)cc2)n1	aSyn UTR act -63
C/C(=C\C(=S)Nc1ccccc1)Nc1cccc2ccccc12	aSyn UTR act -104.3
COc1c(C(=O)Nc2nccs2)ccc2ccccc12	aSyn UTR act -172
O=C(Nc1nccs1)c1cc2c(s1)-c1ccccc1OC2	aSyn UTR act -218
CC/C(=N\NC(=O)c1csc(C)c1C)c1cccs1	aSyn UTR act -182
Cc1ccc2c(c1)C(=NC1CCCCC1)c1cc3ccccc3nc1-2	aSyn UTR act -206.3
